Measurements reported in PubChem BioAssay AID1063 (University of Pittsburgh Molecular Library Screening Center, 2008).
About 18,000 (9%) of roughly 200,000 compounds were called active. Rule as the data show it: active = inhibition above about 50%; inactive = the rest. Only a selection was taken, and actives are over-represented in it overall.

assay: Leishmania major promastigote growth inhibition, primary screen (AID 1063); conditions: Leishmania major promastigotes, resazurin fluorescence viability; at 10 µM; active compounds read high;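 also: promastigotes grown with compound for 44 hours at 28 °C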

| Compound | inhibition |
| --- | --- |
| S=C1SCN(CCN2CCOCC2)CN1Cc1ccccc1 | 86.7% (active) |
| COc1ccccc1CC(NC(C)=O)C(=O)NC1CCN(C(=O)Nc2ccccc2Cl)CC1 (centres undefined) | -3.45% (inactive) |
| COc1ccccc1C(=O)CSc1cccc[n+]1[O-] | -7.87% (inactive) |
| COc1ccc(CC(=O)NC(C)CCc2ccccc2)cc1 (centres undefined) | -3.88% (inactive) |
| OC(COc1ccc(CN2CCSCC2)cc1)CN1CCCCC1 (centres undefined) | 19% (inactive) |
| Cc1ccc(C(=O)COc2cccc(NC(=O)c3ccco3)c2)cc1 | 64.6% (active) |
| C=CCC1(CC=C)CCCN1C(=O)CC1C(=O)NCCN1Cc1ccccc1OC (centres undefined) | 2.2% (inactive) |
| CN(C)c1nc(N)nc(Cn2nnc(-c3ccc(C(F)(F)F)cc3)n2)n1 | -9.02% (inactive) |
| CC(=O)NC1CC2CCCC(C1)N2CC(=O)Nc1ccccc1 (centres undefined) | -0.85% (inactive) |
| COc1ccc(CC(NC(C)=O)C(=O)NC2CCN(C(=O)c3ccc(OC)c(OC)c3)CC2)cc1OC (centres undefined) | -4.66% (inactive) |
| CCC(=O)Nc1sc(C(=O)Nc2ccccc2)c(C)c1C(=O)OC | 0.3% (inactive) |
| CCc1nnc(NC(=O)CSc2nc3ccccc3c(=O)n2CCCOC)s1 | 11.7% (inactive) |
| CCNC(=O)CSc1nc(-c2ccccc2)cs1 | 3.19% (inactive) |
| COc1cccc(C(=O)Nc2cccnc2)c1OC | -4.33% (inactive) |
| O=C(NNC(=S)NCc1ccco1)C(c1ccccc1)c1ccccc1 | 45.2% (inactive) |
| COc1ccc(Cc2nnc(SCC(=O)c3cccc([N+](=O)[O-])c3)n2C)cc1 | 7.37% (inactive) |
| COc1cccc2cc(S(=O)(=O)c3ccc(C)cc3)/c(=N/NS(=O)(=O)c3ccc(C)cc3)oc12 | -0.64% (inactive) |
| Cc1cccc(C)c1NC(=O)C1(C)c2cccc[n+]2CC(=O)N1Cc1cccs1 (centres undefined) | 13.1% (inactive) |
| CCCCOc1ccc(CSC(=N)N)cc1[N+](=O)[O-] | 100% (active) |
| O=C(Cc1ccc(Cl)c(Cl)c1)Nc1ccc(SC(F)F)cc1 | 4.28% (inactive) |
| CN(CCc1cn[nH]c1)C(=O)CC1C(=O)NCCN1Cc1cccc(Oc2ccccc2)c1 (centres undefined) | 0.64% (inactive) |
| Cc1ccc(-c2csc(NC(=O)c3cnccn3)n2)cc1C | -7.05% (inactive) |
| Cc1ccc(NC(=O)Cn2c(=O)n(CCC(=O)NC3CCN(Cc4ccccc4)CC3)c(=O)c3ccccc32)cc1 | 0.09% (inactive) |
| CCOC(=O)C1=C(CNC2CCCCC2)NC(=O)NC1c1cc(C)ccc1C (centres undefined) | 47.4% (inactive) |

| Compound | inhibition |
| --- | --- |
| NS(=O)(=O)c1ccc(NC(=O)COC(=O)c2ccco2)cc1 | 0.53% (inactive) |
| CCN(c1ccccc1)S(=O)(=O)c1ccc(N)cc1 | -4.44% (inactive) |
| CCOC(=O)N1CCC(=NNC(N)=O)CC1 | -11.1% (inactive) |
| O=C(CN1C(=O)NC2(CCCCCC2)C1=O)NC1CC1 | -1.36% (inactive) |
| Cc1cc(C)nc(Nc2cc([N+](=O)[O-])ccc2C)n1 | 2.27% (inactive) |
| Cc1nc(NCCN)c(C#N)c2c1COC(C)(C)C2 | -6.15% (inactive) |
| Cc1ccccc1NC(=O)c1ccc(COc2ccc3c(C)cc(=O)oc3c2)cc1 | -4.07% (inactive) |
| O=C(/C=C/c1ccc(F)cc1)NC(=S)NNC(=O)c1cccnc1 | 53.4% (active) |
| COc1ccc(F)c(-c2nc(CN3CCC(c4ccccc4)CC3)c(C)o2)c1 | 48.2% (inactive) |
| CC1CCCC(C)N1/N=C/c1ccccc1OC(F)F (centres undefined) | -3.94% (inactive) |
| Cn1ncc2c(Nc3cccc4ccccc34)ncnc21 | -6.4% (inactive) |
| CCOP(=O)(OCC)C(Nc1ccc([N+](=O)[O-])cc1)c1ccc(Cl)cc1 (centres undefined) | 36.9% (inactive) |
| CCN(CC)CCN(C(=O)c1ccc(N2C(=O)CCC2=O)cc1)c1nc2cc3c(cc2s1)OCO3 | 4.38% (inactive) |
| CCC(c1nnnn1Cc1ccco1)N(Cc1cc2cc(OC)ccc2[nH]c1=O)C1CCCCC1 (centres undefined) | 49.5% (inactive) |
| O=C(c1cccnc1)N(c1cc2sc(=O)oc2c2ccccc12)S(=O)(=O)c1ccccc1 | 99.2% (active) |
| COc1cc(CN2CC(C)CC(C)C2)cc([N+](=O)[O-])c1O (centres undefined) | 16.2% (inactive) |
| COc1ccc(C2CC(c3ccccc3)=NN2C(=O)COC(=O)COc2ccccc2)cc1 (centres undefined) | 2.56% (inactive) |
| N#CC1(C#N)C(C(=O)C23CC4CC(CC(C4)C2)C3)C12CCOCC2 (centres undefined) | 4.33% (inactive) |
| COc1cccc(-c2cc(C(=O)N/N=C/c3ccc(OC)c(COC(C)=O)c3)c3ccccc3n2)c1 | 10.4% (inactive) |
| N#CC1=C(SCc2ccccc2)NC(=O)C(C#N)C12CCCC2 (centres undefined) | -9.59% (inactive) |
| CCOC(=O)C1(Cc2ccc(Cl)cc2)CCN(C(=O)C2=NNC(=O)CC2)CC1 | 0.36% (inactive) |
| CC[C@H]1CN2CCc3cc(OC)c(OC)cc3[C@@H]2C[C@@H]1C[C@H]1NCCc2cc(OC)c(OC)cc21 | 100% (active) |
| CCOC(=O)N1CCN(Cc2nc(N)nc(Nc3ccc(C)cc3)n2)CC1 | 3.79% (inactive) |
| COc1ccc(Nc2nc(Cl)nc(NCc3ccco3)n2)cc1 | 0.84% (inactive) |

| Compound | inhibition |
| --- | --- |
| Cc1ccc(NC(=O)CSCC(=O)NC2CCCCC2)cc1 | 14.3% (inactive) |
| CC(C)Cn1c(N2CCN(C(=O)/C=C/c3ccccc3)CC2)nc2ccccc21 | 5.8% (inactive) |
| CCOc1cccc(/C=N/NC(=S)NCCN2CCOCC2)c1O | 4.68% (inactive) |
| CCOC(=O)CN(Cc1ccc(OC)c(OC)c1)S(=O)(=O)c1ccc(OC)cc1 | 0.46% (inactive) |
| CC(C)C(=O)NC(NC(=S)NC1CCS(=O)(=O)C1)C(Cl)(Cl)Cl (centres undefined) | -3.47% (inactive) |
| Cc1nc2ccccc2cc1C(=O)N/N=C/c1ccc([N+](=O)[O-])cc1 | -3.55% (inactive) |
| CCn1c(=O)cc(OCC(=O)NCCCN2CCN(c3cccc(Cl)c3)CC2)c2ccccc21 | 23.9% (inactive) |
| Cc1cc(C)cc(OCC(=O)Nc2ccc(S(=O)(=O)Nc3ccccn3)cc2)c1 | 7.3% (inactive) |
| C=CCn1c(CSc2nc3ccccc3s2)nnc1SCC(=O)NCc1ccco1 | -0.85% (inactive) |
| Cc1nc2ccccc2c(C)c1C(=O)c1ccc(F)cc1 | -3.66% (inactive) |
| Cc1noc(/C=C/c2ccco2)c1S(=O)(=O)N1CCC(C(=O)N2CCc3ccccc32)CC1 | 66.6% (active) |
| Cn1c(C(=O)NCCCN2CCN(c3cccc(Cl)c3)CC2)cc2c(=O)n(C)c3ccccc3c21 | 62.5% (active) |
| Cc1cc(=O)n2[nH]c(-c3sccc3-n3c(C)ccc3C)cc2n1 | -1.8% (inactive) |
| CN1CCN(c2ccc(NC(=O)COc3ccc(Cl)cc3Cl)cc2)CC1 | 98.7% (active) |
| CCC(=O)Nc1c(S(=O)(=O)c2ccccc2)c2nc3ccccc3nc2n1Cc1ccccc1 | 32.2% (inactive) |
| CCC1CO/C(=C(\C(=C(Cl)Cl)N2CCOCC2)[N+](=O)[O-])N1 (centres undefined) | -6.26% (inactive) |
| O=C(CSc1cccc[n+]1[O-])c1ccc(Cl)cc1 | 1.35% (inactive) |
| CCCCCCCCn1c2c(c(=N)c3c1CCC3)CCCC2 | 101% (active) |
| COc1ccc(OC)c(-c2csc(NC(=O)C3=NNC(=O)CC3)n2)c1 | -4.28% (inactive) |
| COc1ccccc1CSc1nc2ccccc2[nH]1 | -3.47% (inactive) |
| C/C(=N\NC(=O)c1cc2c(s1)CCC(C)C2)c1cccnc1 (centres undefined) | 13% (inactive) |
| Cc1cc(OCCCN2CCN(Cc3ccccc3)CC2)ccc1[N+](=O)[O-] | 94.3% (active) |
| CN(Cc1ccccc1)c1nc2c(c(=O)[nH]c(=O)n2C)n1CCSc1nc2ccccc2[nH]1 | 95% (active) |
| CC(=O)c1cccc(CN2CCC(CO)(Cc3ccccc3)CC2)c1 | 14% (inactive) |

| Compound | inhibition |
| --- | --- |
| OCCC1CN(Cc2ccc3nsnc3c2)CCN1C1CCCCC1 (centres undefined) | 13.5% (inactive) |
| Cn1cnnc1Sc1ccc(CN2CCN(C3CCCC3)C(CCO)C2)o1 (centres undefined) | -0.44% (inactive) |
| CS(=O)(=O)Nc1cccc(C2=NN(S(=O)(=O)c3ccccc3)C(c3cccs3)C2)c1 (centres undefined) | 90.1% (active) |
| NC(=O)COc1ccc(C23CC4CC(CC(C4)C2)C3)cc1 | 2.36% (inactive) |
| CCCc1[nH]nc2c1C(c1c(C)nn(-c3ccccc3)c1Cl)C(C#N)=C(N)O2 (centres undefined) | 8.77% (inactive) |
| Cc1ccc(-c2noc(CCC(=O)Nc3ccccc3N3CCN(C)CC3)n2)cc1 | 57.9% (active) |
| O=C(NC1CCN(Cc2ccccc2)CC1)c1cc(Br)c(Br)[nH]1 | 60.3% (active) |
| CC(=O)c1ccc(NC(=O)C(C)NCc2ccc(Cl)cc2)cc1 (centres undefined) | -2.38% (inactive) |
| CC(C)CNC(=O)C(=O)NCc1ccccc1 | -6.83% (inactive) |
| CCOC(=O)C1CCN(C(=O)/C=C/c2cc(OC)c(OC)c(OC)c2)CC1 | 55% (active) |
| Cc1ccc(C(NC(=O)N2CCCC2)C(Cl)(Cl)Cl)cc1F (centres undefined) | -2.3% (inactive) |
| COc1ccc(CCNC(=O)CN(c2ccccc2)S(C)(=O)=O)cc1 | -6.75% (inactive) |
| CC1CN(c2nc(-c3ccccc3)nnc2-c2ccccc2)CC(C)O1 (centres undefined) | 5.94% (inactive) |
| CCCCCOc1ccc(CSC2=NCCN2)cc1[N+](=O)[O-] | 88.3% (active) |
| Cc1ccc(CN2CCC(N3CCC(C(=O)NCC4CCCO4)CC3)CC2)o1 (centres undefined) | -6.4% (inactive) |
| CCCN(CCC)c1ccc(C(O)c2nnc(-c3ccccc3)o2)cc1 (centres undefined) | 13.2% (inactive) |
| COc1ccc(NC(=O)CSc2nnc(-c3ccccc3F)n2C2CC2)cc1S(N)(=O)=O | 2.82% (inactive) |
| O=C1CCCC2=C1C(c1cccs1)CC(=O)N2c1ccc(F)cc1 (centres undefined) | 4.07% (inactive) |
| CCN(c1ccccc1)S(=O)(=O)c1ccc2[nH]c(=O)[nH]c2c1 | -5.33% (inactive) |
| CCOC(=O)N/N=C/c1cn(Cc2ccccc2Cl)c2ccccc12 | 83.9% (active) |
| CS(=O)(=O)N(CC(=O)NCc1ccco1)c1ccc2c(c1)OCO2 | 7.89% (inactive) |
| CCOC(=O)C1(CC2CCCCO2)CCN(Cc2nc(-c3cccs3)oc2C)CC1 (centres undefined) | 19.6% (inactive) |
